In all, about 24,000 sequences were measured (“enrichment r”: median about 0.99, highest 2% from about 3.7 on). The sample holds the highest values, similar sequences and a random draw of the others, so the mix is not that of the screen.
T1: UNK ZnF1-3 (human, UniProt Q9C0B0 31-174)
T1 sequence: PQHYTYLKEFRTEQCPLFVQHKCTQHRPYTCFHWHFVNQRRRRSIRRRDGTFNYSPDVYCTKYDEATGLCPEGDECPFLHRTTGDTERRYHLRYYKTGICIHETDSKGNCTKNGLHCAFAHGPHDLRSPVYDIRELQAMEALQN

B1: 47062174_47062422_1437_CDS_ENSG00000130985_ENST00000335972|human|control|control (ssRNA)
RNA: GGGAGUUCUACAGUCCGACGAUCGACCUCUUUGUCCUCAGGGAGACACUCAAGGGCAUCAAAGUAUAGCCACUGCAUGAUGGGCAUGAACUUCCCGGAGCAGGCCUUCAUGACUUCCUGGGCAGCCAGGCCCCCAAUGAAGGCCAACAGAGGAUUGAGCAUCA
B2: 126416003_126416123_291_3pUTR_ENSMUSG00000078429_ENSMUST00000105256|mouse|control|control (ssRNA)
RNA: GGGAGUUCUACAGUCCGACGAUCAGGCGGCCUGCACAGAGGGCGGGCGGGCCAGGCGGCGGCUUCCCCGGUGCCCCCAGCCCCGAUCCCCCGGUGGCAGCUCCGGGCUCCUCAGUUUGGGUCCAACAUGGAGAAUCCGGAGCGCAACAGAGGAUUGAGCAUCA
B3: 132387670_132387790_77_5pUTR_ENSG00000170606_ENST00000304858|human|control|control (ssRNA)
RNA: GGGAGUUCUACAGUCCGACGAUCGGUACUGCAACCGAGAGCGCUGCUCAGGCCGGCUCCGGCUCAGUGGCCGCAGAGGAGGCGCCGGUAGCGGGGGCGGAGAAGAUCUCGAAAGAUCUCGUUGCGACGAGAGCGGAGCCGCAGCAACAGAGGAUUGAGCAUCA
B4: chr2:180329438:180329439:+_ENSMUSG00000049401_ENSMUST00000029087|mus_hu|FALSE|FALSE (ssRNA)
RNA: GGGAGUUCUACAGUCCGACGAUCCUCUGAGGCACUCUGAGGGCCUGGCUCUGUGGGCGGCUGCUCCCGCCGGCUCAGCUCCAGCUUCCUCUUCUUGCUCUCUUUGGGGCUUAAGGGCUCCGGCCUAUCUUCCCCGUGGCCCCCCAACAGAGGAUUGAGCAUCA
B5: chr6:35489678:35489679:-_ENSMUSG00000029840_ENSMUST00000031866|mus_hu|FALSE|FALSE (ssRNA)
RNA: GGGAGUUCUACAGUCCGACGAUCAGAAGAUGAGGAGGCGGUGGCAGCAGCAAGCGGAUGCCGCCGGGCGAGAGGGAGGCAGGGCCGCGCGAAGCCGGAGAGGAGAAGAAGAGAAGGAGGGUUAGGCUGCCAGGCGGGCGAGGCCAACAGAGGAUUGAGCAUCA
B6: chr6:30691630:30691631:+_ENSG00000196230_ENST00000327892|hu_hu|FALSE|FALSE (ssRNA)
RNA: GGGAGUUCUACAGUCCGACGAUCAGCUCGAUACUGCUGGCUUCCACGGCUGGUGAGAGGGGCAAAGCCAGGCAUAAAGAAAUGGAGACGUGGGAAGGGGACCAUGUUGACUGCCAACUUGCGGAGGUCAGCAUUGAGCUGGCCCAACAGAGGAUUGAGCAUCA
B7: 44991723_44991843_1432_CDS_ENSMUSG00000038518_ENSMUST00000173246|mouse|control|control (ssRNA)
RNA: GGGAGUUCUACAGUCCGACGAUCCUGAGCAGACCGAUGCGAAGGGGGAGGUUGGUGGUUGGCAGCAAGUCCCUUGGCAGAGGAAGCCGCAGCCGAGGCGGCCGUGGGCUGAGCCCCUGAAGCCUGUUCUCUCCGGCUGUCUGCCAACAGAGGAUUGAGCAUCA
B8: chr7:133967480:133967481:+_ENSMUSG00000058966_ENSMUST00000079423|mus_mus|FALSE|FALSE (ssRNA)
RNA: GGGAGUUCUACAGUCCGACGAUCAGGGAGUUGGAGGUGAAGAAGGGAUUGCCAAGCCAGAAAGGGAGAGAGAAAGAGGGAGGGGGAGGCACAAAGGGGCCAGGGCGGGGACAGGAUGGGACAAGAGGACCAGUUCAGGGCAAGCAACAGAGGAUUGAGCAUCA
B9: 86322860_86322980_198_3pUTR_ENSG00000135018_ENST00000376395|human|control|control (ssRNA)
RNA: GGGAGUUCUACAGUCCGACGAUCCUUCCUCCUCCCUGCCCCUUCCCCCACGUCCCUUCGCCGGCGCCGCGCGGAGCACGCCGGGUAACGCGCCUGGCGGCGUCGCCGAGUCAUCCCCGGCUGGCGCGACUUUGAGCUCAGCCUCAACAGAGGAUUGAGCAUCA
B10: 91300164_91300284_179_3pUTR_ENSMUSG00000038459_ENSMUST00000117085|mouse|control|control (ssRNA)
RNA: GGGAGUUCUACAGUCCGACGAUCCCGCCGGGGCGGGCGCGGGGGUCGCCGCGGGAGCGGGCGCGCGCUGCUCGGGCGCCAGCACCGUGUAGGUGGGUUCGGGCGGCAGGAAGGCCAGCUUGGCGGCGAUGCGGCUCGGACAAGCAACAGAGGAUUGAGCAUCA
B11: chr9:123912698:123912699:+_ENSG00000119397_ENST00000373850|hu_hu|FALSE|FALSE (ssRNA)
RNA: GGGAGUUCUACAGUCCGACGAUCAUGGUGUUCAGGGACGUUGCAAUGCAGCACACCCAUAGGGAUGAAGGGGAUGGAGAAGUUGGGGGGUGGAGGCCCAUACACCAUGGGGGCCCCAGCAGGAGGUGGGCCAUAAACAACAGUCAACAGAGGAUUGAGCAUCA
B12: 62352434_62352554_269_CDS_ENSMUSG00000018509_ENSMUST00000018653|mouse|control|control (ssRNA)
RNA: GGGAGUUCUACAGUCCGACGAUCCUGCUCCCCCAGGUCGAGCGCCGACACCGAGGCGGCGGGGGUGACCGCCGGCGGUGGCUCCUCGGCGGCCGCCUCCUGGGCCCGCGGCGGUGGCUUGGGCCGCGGCUUUGCCGACGGCUGCAACAGAGGAUUGAGCAUCA
B13: 98346538_98346658_211_5pUTR_ENSG00000077147_ENST00000371142|human|control|control (ssRNA)
RNA: GGGAGUUCUACAGUCCGACGAUCCAGCCACAGCGCGGCGGCCGCCGCCACGCCAAGAGCGCCAGGCAGCGGCCUCAUCCUCCGCGCCCCUCCGGCCCGGAGCCGGCUCACCGACUCCUCCUCCCGCCGCCGCCUCCUCCGCCGCAACAGAGGAUUGAGCAUCA

The binders below were run against T1, UNK ZnF1-3 (assay: nsRBNS (natural sequence RNA bind-n-seq); RBNS binding buffer (assumed for nsRBNS): 25 mM Tris pH 7.5, 150 mM KCl, 3 mM MgCl2, 0.01% Triton X-100, 500 ug/ml BSA, 20 U/ml SUPERase-In, 4 C; UNK is unkempt and MSI1 is Musashi-1; names of the RNAs are library labels; protein concentration not given here; high values mean tight binding).

Binder | binding signal
B1 | 1.06 enrichment R
B2 | 2.26 enrichment R
B3 | 1.09 enrichment R
B4 | 0.81 enrichment R
B5 | 3.69 enrichment R
B6 | 1.75 enrichment R
B7 | 1.39 enrichment R
B8 | 5.53 enrichment R
B9 | 0.759 enrichment R
B10 | 0.777 enrichment R
B11 | 1.48 enrichment R
B12 | 4.47 enrichment R
B13 | 5.42 enrichment R

Reference: publication PMC12136788
